# MITF primary: MITF inhibitors, primary screen, biochemical, AlphaScreen, human | AlphaScreen MITF homodimerization, bead proximity signal | inhibition, % at 2.6 µM | 0.91% of 650,000 active | Microphthalmia-associated transcription factor (Homo sapiens), O75030; in the data active = inhibition above about 50%;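 note: 0% = vehicle wells with protein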
# Target sequence (O75030 whole entry, looked up): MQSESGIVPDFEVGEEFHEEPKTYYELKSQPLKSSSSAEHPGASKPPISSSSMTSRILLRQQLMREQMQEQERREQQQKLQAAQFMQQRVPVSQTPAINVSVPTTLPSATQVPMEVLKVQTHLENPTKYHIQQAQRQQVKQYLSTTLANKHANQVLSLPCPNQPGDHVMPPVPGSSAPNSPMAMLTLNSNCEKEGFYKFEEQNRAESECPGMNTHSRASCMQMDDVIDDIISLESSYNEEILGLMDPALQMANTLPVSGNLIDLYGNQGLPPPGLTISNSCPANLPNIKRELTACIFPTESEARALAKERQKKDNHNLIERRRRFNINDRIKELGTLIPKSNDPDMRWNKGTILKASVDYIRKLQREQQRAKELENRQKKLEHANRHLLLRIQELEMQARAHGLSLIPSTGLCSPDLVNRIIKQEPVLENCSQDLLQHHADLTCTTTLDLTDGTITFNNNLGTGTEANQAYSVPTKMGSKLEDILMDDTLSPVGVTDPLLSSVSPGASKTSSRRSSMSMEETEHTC
# GPR151 ag: activators of human GPR151, primary screen, cell-based, PathHunter beta-arrestin, luminescence; G-protein coupled receptor 151 (Homo sapiens), Q8TDV0; PathHunter beta-arrestin GPR151 cells; activation, % at 11.2 µM; 1% of 650,000 active; in the data active = activation above about 4.9%;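 note: 0% = median of compound wells and 100% = cells with positive control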
# FBW7 activator: FBW7 E3 ligase activators, primary screen, biochemical, AlphaScreen, human; AID 1259310, 2017; F-box/WD repeat-containing protein 7 (Homo sapiens), Q969H0; 0.13% of 650,000 active; AlphaScreen FBW7–phospho-cyclin E peptide binding, activator screen; normalized activity (activation), % at 26.1 µM; in the data active = normalized activity above about 1.9%;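 note: purified mutant Fbw7 with reduced substrate affinity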
# TEAD-YAP block: TEAD-YAP interaction inhibition, primary screen, TEAD-YAP interaction inhibitor project, luminescence, HEK-TIYL cells. TEAD-Gal4/YAP UAS-luciferase luminescence. inhibition, % at 9.12 µM. 1.4% of 640,000 active; in the data active = inhibition above about 32%;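 note: 0% = median of test compound wells and 100% = reference inhibitor wells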
# GPR151 conf act: GPR151 activators, triplicate retest, confirmation, cell-based, PathHunter beta-arrestin, luminescence; activation, % at 11.2 µM; shares compounds with GPR151 ag; GPR151 PathHunter beta-arrestin cells, 90 min; % of EA-reagent control over plate median; 6,700 tested, under 10 active; AID 1508609, 2020;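 active = mean percent activation across replicates above the confirmation screen cutoff of 4.91%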
# GPR119 ag: GPR119 activators in beta-arrestin cells, counter-screen for GPR151 activator project, cell-based, PathHunter beta-arrestin, luminescence, triplicate | shares compounds with GPR151 ag | 90 min; 0 = compound-well median, 100 = enzyme-acceptor control | activation, % at 11.2 µM | 0.3% of 6,700 active;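 active = mean percent activation in the counterscreen above 29.09%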;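 note: counterscreen on off-target GPR119 to flag nonselective hits from the GPR151 activator screen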
# * marks the source's active call; other numbers are inactive results; x = no result shown; ! = not active in a repeat. Most compounds without a hit are left out; they make up all but 3.5% or so of the library.
SMILES,MITF primary,GPR151 ag,FBW7 activator,TEAD-YAP block,GPR151 conf act,GPR119 ag
c1ccc(C2CCC(N3CCN(C4CCCCC4)CC3)CC2)cc1 (stereo not given),34,2,0,-10,x,x
Cc1ccc(N(CC(=O)N2CCOCC2)S(=O)(=O)c2ccccc2)cc1,8,9.1*,0,9,0,-6
Cc1ccc(CN2CCNC(=O)C2CC(=O)NCc2cc(C(F)(F)F)ccc2F)cc1 (stereo not given),0,6.5*,0,-3,0,5
O=c1c2ccccc2cnn1CCOc1ccc(Cl)cc1,-4,4.9*,0,-40,0,-4
O=C1OC(C2CCCCC2)=N/C1=C\c1ccc([N+](=O)[O-])cc1,15,3,0,1,x,x
CCN(CC)CC(=O)Nc1nc2ccc(OC)cc2s1,13,1,0,-15,x,x
Cc1ccc2nc(-c3ccc(C)c(C)c3)cc(C(=O)OCC(=O)c3ccc([N+](=O)[O-])cc3)c2c1,7,5.6*,0,4,0,7
COc1ccc(Nc2nc(Nc3ccc(OC)cc3)nc(Sc3nc4ccccc4o3)n2)cc1,8,1,0,-7,x,x
CC(C)N(CCNc1nc(NC2CCC(O)CC2)nc2nc[nH]c12)C(C)C (stereo not given),1,1,0,17,x,x
NS(=O)(=O)c1ccc(Nc2nccc(-c3ccccc3)n2)cc1,-5,-1,0,-16,x,x
S=C(C1=Cc2ccccc2OC1)N1CCOCC1,-17,-1,0,0,x,x
CCN(CC)CCN1C(=O)C(O)=C(C(=O)c2cc3ccccc3o2)C1c1ccc(C)o1 (stereo not given),-20,6.1*,0,-7,0,-6
N#C/C(=C(/O)COc1ccc([N+](=O)[O-])cc1)c1nnc2n1CCCCC2,-3,5.8*,0,-8,0,-6
N#Cc1ccc2c(c1)N(Cc1ccc(F)cc1)C(=O)C1CCCN21 (stereo not given),3,1,0,2,x,x
O=C(c1ccc(-n2cnnn2)cc1)N1CCCc2ccccc21,-10,5.0*,0,0,0,-8
Cc1ccccc1CNC(=O)C(=O)NCc1ccc2c(c1)OCO2,2,5.4*,0,7,0,6
CCCCOc1ccc(Cc2c(Cl)nc(SC)nc2OCC)cc1,5,0,0,6,x,x
O=[N+]([O-])c1ccccc1-c1cnn(-c2ccc(F)cc2F)c1,15,5.9*,1,-37,-2,-19
O=C1CCCN1CCCn1c(=S)[nH]c2cc(C(=O)N3CCC4(CC3)OCCO4)ccc2c1=O,11,0,0,-5,x,x
COc1cc(/C=N/Nc2nnc(C(C)(C)C)c(=O)[nH]2)cc(OC)c1OC,3,6.1*,0,8,1,-3
Cc1c(Cl)cccc1NC(=O)CSCC(=O)Nc1ccc(Br)cc1,7,6.4*,0,11,1,18
Cc1cn2c3c(=O)n(CC(C)C)c(=O)n(C)c3nc2n1C,13,5.6*,0,5,-1,6
COc1ccc(/C=N/Nc2nc(C)c([N+](=O)[O-])c(N(C)c3ccccc3)n2)cc1OC,-1,5.5*,0,14,1,2
O=C(O)CN=C1NC2(CCCC2)Cc2ccccc21,5,2,0,-5,x,x
CCCc1cc(C(=O)Nc2ccc(OC)cc2OC)no1,-1,17*,0,-18,0,-4
SMILES,MITF primary,GPR151 ag,FBW7 activator,TEAD-YAP block,GPR151 conf act,GPR119 ag
CSc1ccc(-c2ccc3c(c2)CC(CNC(=O)C2CCOC2)O3)cc1 (stereo not given),3,7.9*,0,7,0,-1
Cc1sc(NC(=O)CN(C(=O)c2ccc(Cl)cc2)C2CCCC2)c(C(N)=O)c1C,-15,0,0,20,x,x
O=C(Nc1cccc(F)c1)Nc1cccc(NC(=O)Nc2cccc(F)c2)c1,-5,0,1,-1,x,x
CCC(C)NC(=O)CCC(=O)n1ncc2ccc(Cl)cc21 (stereo not given),-4,0,0,-8,x,x
COc1ccc(NC(=O)COc2ccccc2C)cc1OC,-10,1,1,-14,x,x
CCCOc1ccc(N2C(=O)CC(NCCCc3ccccc3)C2=O)cc1 (stereo not given),-2,6.1*,0,-8,0,-7
COc1ccccc1C(=O)NC(=O)CSc1cccc[n+]1[O-],-12,-1,0,4,x,x
Cc1ccc(NC(=O)CSC2=NC(=O)C(Cc3ccccc3)C(=O)N2)cc1 (stereo not given),-7,11*,0,17,0,-9
COC(=O)c1ccccc1NC(=O)CSc1n[nH]c(-c2ccccc2)n1,11,5.0*,1,4,-1,-13
Cc1ccc(NS(=O)(=O)c2ccc(C)c(C(=O)O)c2)c(C)c1,-5,2,0,15,x,x
COc1cc(C(=O)n2nc(N)c3cc4ccc(C)cc4nc32)cc(OC)c1OC,2,7.8*,0,41*,1,11
Cc1nn2cnc3sc4c(c3c2nc1=O)CCC(C(C)(C)C)C4 (stereo not given),-1,7.0*,0,-8,0,-4
O=C(c1cc(-c2cccnc2)nc2ccc(Cl)cc12)N1CCN(c2ncccn2)CC1,9,0,0,11,x,x
CC(=O)C(C)c1nc(N)nc(Nc2ccccc2)n1 (stereo not given),-4,1,0,-4,x,x
CCOC(=O)c1c(NC(=O)C(C)Sc2nnc(CNC(=O)c3cccs3)n2-c2cccc(C)c2C)sc2c1CCC2 (stereo not given),-7,1,0,6,x,x
CCN1CCN(C2=NS(=O)(=O)C(c3ccc(C)cc3)=C2C)CC1,12,12*,0,-1,0,8
CC(C)n1cnc2c(NCc3cccc(C(F)(F)F)c3)nc(Nc3ccncc3)nc21,20,5.9*,0,2,0,3
CCOc1ccc(N/C(C)=C/C(=O)c2ccc(OC)cc2)cc1,16,4,0,-17,x,x
CCCNC(=O)c1cncc(-c2ccc(C(=O)NC3CC3)cc2)c1,3,5.7*,0,-7,1,6
Cc1cc2ncn(S(=O)(=O)c3ccc(S(=O)(=O)N4CCCCC4)cc3)c2cc1C,16,7.7*,1,-6,0,-11
CCCCC[C@H](O)/C=C/C1=C(CCCCCCC(=O)O)C(=O)CC1,3,5.6*!,0,-11,1,-4
Clc1ncnc2c1oc1ccccc12,5,9.1*,0,1,1,-3
